Laboratory results: PubChem BioAssay (NCI)
Compounds without any hit were thinned out: in the full panel of roughly 83,000, 20% have a hit.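 Interpretation: 100, growth as untreated; towards 0, rising growth inhibition; 0, no net growth; 0 to -100, cell death. Compounds scoring below 10 were considered active.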 Activity calls are given as the source filed them.

Assays:
Assay in all cases: NCI-60 one-dose screen, 48 h (100 = growth as untreated, 0 = no growth, -100 = all killed)
NCI-H23 lung = details: 10 µM
HOP-92 NSCLC = details: 10 µM
K-562 leukemia = details: 10 µM
RXF 393 renal = details: 10 µM
HCT-15 colon = details: 10 µM
SNB-19 CNS = details: 10 µM
UO-31 renal = details: 10 µM
MOLT-4 leukemia = details: 10 µM
SR leukemia = details: 10 µM
OVCAR-8 ovarian = details: 10 µM
SK-OV-3 ovarian = details: 10 µM
T-47D breast = details: 10 µM
MDA-MB-468 breast = details: 10 µM unless noted
M14 melanoma = details: 10 µM
CAKI-1 renal = details: 10 µM
MDA-MB-231 breast = details: 10 µM
LOX IMVI melanoma = details: 10 µM
HS 578T breast = details: 10 µM
SW-620 colon = details: 10 µM

Measured: growth

COc1ccc(OC)c(/C=C/C(=O)c2nc3ccccc3n2Cc2ccc(F)cc2)c1
inactive: SK-OV-3 ovarian 50.2% | T-47D breast 10.5%
active: NCI-H23 lung -49.1% | HOP-92 NSCLC -11% | K-562 leukemia 0.885% | RXF 393 renal -52.5% | HCT-15 colon -61.8% | SNB-19 CNS -38.9% | UO-31 renal -43.9% | MOLT-4 leukemia -6.12% | SR leukemia -8.46% | OVCAR-8 ovarian 3.97% | MDA-MB-468 breast -57.3%

N#C[Se]CC(=O)Nc1cccc(C(F)(F)F)c1
inactive: K-562 leukemia 20.5% | SR leukemia 18.5% | SK-OV-3 ovarian 14%
active: NCI-H23 lung -46.7% | HOP-92 NSCLC -69.3% | RXF 393 renal -40.9% | M14 melanoma -42.7% | CAKI-1 renal -72.1% | MOLT-4 leukemia 9.42% | OVCAR-8 ovarian -49.9% | MDA-MB-468 breast -86.7%

COc1cc(OC)c(S(=O)(=O)N(CCCl)CCCl)cc1C(=O)/C=C/c1cc(OC)c(OC)c(OC)c1
inactive: MDA-MB-231 breast 23.4% | HS 578T breast 78.3%
active: HOP-92 NSCLC 9.15% | K-562 leukemia 4.13% | RXF 393 renal -75.5% | M14 melanoma -59.4% | HCT-15 colon -25.1% | LOX IMVI melanoma -84.5% | MOLT-4 leukemia -1.79% | SR leukemia 2.75% | OVCAR-8 ovarian 9.85% | SW-620 colon 7.43% | MDA-MB-468 breast -40.5%
